# About 5,400 (1.8%) of roughly 300,000 compounds were called active. Roughly 28% stayed inconclusive and do not appear here. The call rests on the fitted dose curve; tested in HEK293 cells. Only a selection was taken, and actives are over-represented in it overall.
# Assay: qHTS for inhibitors of binding or entry into cells for Marburg Virus
# Details: Marburg virus pseudotyped entry inhibition, cell reporter; series mostly up to 37.8 µM; activity change, negative = inhibition: at the top concentration
# On the % scale 0 is the no-effect control and ±100 the full control effect; potency means the concentration at half of the fitted maximal effect.
SMILES,"activity change, negative = inhibition",Potency
Cc1ccc(-c2csc(NC(=O)Cc3cccs3)n2)cc1C,-8.89% (inactive),–
O=C(Nc1nc(-c2ccc3c(c2)OCO3)cs1)c1ccncc1,–,7.94 µM (active)
COC1=NC2=NCCN2C(OC)=N1,-7.96% [at 46.1 µM] (inactive),–
CCOC(=O)C1(Cc2ccccc2C)CCCN(C(=O)c2ccc(COC)o2)C1 (stereo unspecified),–,inactive
CCc1ccccc1N(CC(=O)NCC1CCCO1)C(=O)CCC(=O)Nc1nccs1 (stereo unspecified),5.09% [at 46.1 µM] (inactive),–
CCOc1ccc(C(=O)NCC(=O)N2CCCCCCC2)cc1OCC,-7.67% (inactive),–
Cc1ccc(S(=O)(=O)N2CCCC(C(=O)N3CCN(C)CC3)C2)cc1 (stereo unspecified),8.49% (inactive),–
Cc1cc(C)c(S(=O)(=O)N(C)CC(=O)NCC2CCCO2)c(C)c1 (stereo unspecified),-8.6% [at 46.1 µM] (inactive),–
COC(=O)N(C)C1=C(C(=O)N2CCOCC2)CCCC1,-9.8% (inactive),–
Cc1ccc(Nc2ccc(C(N)=O)cc2[N+](=O)[O-])cc1,-11.4% (inactive),–
CCN(C(=O)COC(=O)c1c(C)nn(-c2ccccc2)c1Cl)c1c(N)n(Cc2ccccc2)c(=O)[nH]c1=O,0.394% (inactive),–
CCCN(C(=O)CSc1nnc(N)s1)c1c(N)n(Cc2ccccc2)c(=O)[nH]c1=O,-6.1% (inactive),–
COc1ccc(CCC(=O)Nc2ccc(Cl)c(S(=O)(=O)N3CCOCC3)c2)cc1OC,–,6.31 µM (active)
O=C1c2ccccc2C(=O)N1CCCCCCN1C(=O)c2ccccc2C1=O,11.3% [at 46.1 µM] (inactive),–
Cc1cccc(N(Cc2ccccc2)C(=O)c2cc(S(=O)(=O)N3CCOCC3)ccc2F)c1,–,inactive
COc1ccc(-n2cc(CN(C)Cc3n[nH]c(=O)[nH]3)c(-c3cccc(F)c3)n2)cc1,-18.4% [at 46.1 µM] (inactive),–
CCOC(=O)c1cn(Cc2cccc(C)c2)nn1,–,3.98 µM (active)
COc1ccc(S(=O)(=O)N2CCN(CC(=O)N3CCOCC3)CC2)cc1OC,-5.82% (inactive),–
CCc1ccc(NC(=O)C(=O)NNC(=O)c2cccs2)cc1,3.2% [at 46.1 µM] (inactive),–
Cc1cccc(C(=O)OC(C)C(=O)NC2CCCc3ccccc32)c1O (stereo unspecified),1.02% [at 46.1 µM] (inactive),–
CC1CCCCC1NC(=O)COc1ccc(C#N)cc1 (stereo unspecified),-11.3% (inactive),–
CCOc1ccc(S(=O)(=O)Nc2ccc(S(=O)(=O)Nc3cc(OC)ccc3OC)cc2)cc1,-15.2% (inactive),–
COc1ccc(/C=C/C(=O)NC(=S)N2CCCC(C(N)=O)C2)cc1 (stereo unspecified),-0.358% [at 46.1 µM] (inactive),–
COC1C(CO)OC(n2cnc3c(=S)nc(N)[nH]c32)C1O (stereo unspecified),21% (inactive),–
c1ccc2cc3c(NCCN4CCOCC4)ccnc3cc2c1,–,3.66 µM (active)
Cc1ccccc1N1CC(C(=O)Nc2nnc(SCCC3OCCO3)s2)CC1=O (stereo unspecified),-24.4% (inactive),–

SMILES,"activity change, negative = inhibition",Potency
Cn1c(=O)c2c(nc(NCCc3ccccc3)n2Cc2ccccc2)n(C)c1=O,–,7.3 µM (active)
CC(=O)Nc1ccc(S(=O)(=O)Nc2cc(C)cn(Cc3ccc(C)cc3)c2=O)cc1,-2.78% [at 46.1 µM] (inactive),–
CC1CCCCC1NC(=O)Cn1c(=O)cnc2ccccc21 (stereo unspecified),14.6% [at 46.1 µM] (inactive),–
COc1cc(C(=O)NCC(=O)NCCSc2ccc(Br)cc2)cc(OC)c1OC,-21.6% (inactive),–
CN1CCN(C(=O)C(=O)c2cn(CC(=O)N3CCCC3)c3ccccc23)CC1,-14.1% (inactive),–
CC(C)(C)c1cc(C(=O)NN)n(Cc2ccc(Cl)cc2Cl)n1,–,11.2 µM (active)
CCCc1ccc(-c2csc(NC(=O)Cc3cccs3)n2)cc1,-11.2% (inactive),–
CC(C)(C)NC(=O)NC(=O)COC(=O)Cc1ccc(Cl)cc1Cl,-0.511% [at 46.1 µM] (inactive),–
O=C(CN1CCN(c2ccccc2)CC1)Nc1ccc(F)cc1,29.4% (inactive),–
CN(Cc1ccccc1)Cc1ccccc1F,-10.3% (inactive),–
CCOc1ccc(CCNC(=O)c2ccc3c(c2)sc2nc(-c4ccc(F)cc4)cn23)cc1OCC,–,2.51 µM (active)
O=C(COc1cccnc1[N+](=O)[O-])Nc1ccc(Cl)cc1F,17.4% [at 46.1 µM] (inactive),–
Cn1c(SCC(=O)N2CCCc3ccccc32)nc2ccccc2c1=O,–,12.6 µM (active)
CN(C)c1ccc(CNC2C3CC4CC(C3)CC2C4)cc1 (stereo unspecified),–,14.6 µM (active)
COc1cc(OC)cc(C(=O)Nc2nnc(SCC(=O)NCC3CCCO3)s2)c1 (stereo unspecified),29.5% (inactive),–
CC(=O)CSc1nc(CCc2ccccc2)c(C#N)c(=O)[nH]1,2% [at 46.1 µM] (inactive),–
NC(=O)Nc1cccc(C(F)(F)F)c1,-9.89% (inactive),–
COc1ccc(S(=O)(=O)N2CCC(C(=O)NCc3ccco3)CC2)cc1C,3.65% [at 46.1 µM] (inactive),–
N#C/C(=C1\CCCN1)c1nc(-c2ccccc2)cs1,0.0724% (inactive),–
CCCn1c(NCc2ccccc2F)nc2ccccc21,8.16% [at 46.1 µM] (inactive),–
O=C(Nc1ccc(S(=O)(=O)N2CCCCCC2)cc1)c1c(F)cccc1F,-9.13% (inactive),–
N#Cc1cccc(NC(=O)COC(=O)c2ccccc2C(=O)c2ccc(Cl)c([N+](=O)[O-])c2)c1,–,23.1 µM (active)
O=C(c1cc2cc(Br)cc(Br)c2oc1=O)N1CCOCC1,15% [at 46.1 µM] (inactive),–
O=C(Nc1cc(C(F)(F)F)ccc1Cl)C(=O)N1CCCCC1,10.1% (inactive),–
CC(C)C(c1nnnn1CCc1ccccc1)N1CCN(C(=O)c2ccco2)CC1 (stereo unspecified),-1.5% (inactive),–
